Test results published in PubChem BioAssay (NCATS).
Values joined by “and” are separate entries in the source; they are usually repeats but may differ in a detail not shown here. Equal values may be shown once. Records with an inconclusive call do not appear. Values without a mark were called inactive. Active and inactive are the calls of the source. Calls follow the shape of the dose curve; as a rule, active = well fitted inhibition curve with a large enough effect; inconclusive = small, poorly fitted or top-dose-only effect; inactive = no such curve, though single readings can be large or run the other way.

Test: Primary qHTS for inhibitors of nuclear receptor binding SET domain protein 2 (NSD2) in an RCH-ACV wild type WT cells (2C) (AID 1645877); also: nearly all actives have a fitted effect of over 70% in size
Details: RCH-ACV (leukaemia line) NSD2 WT (2C) viability, CellTiter-Glo, 72 h; series mostly up to 44.9 µM; activity change, negative = cell killing: at the top concentration
% is scaled to controls: 0 for no effect and ±100 for the full control effect; potency is read from the fitted curve at half-maximal effect.

SMILES	activity change, negative = cell killing	Potency	outcome
Cc1cc(C(=O)Nc2cccc(C(=O)Nc3cccc(C(F)(F)F)c3)c2)on1	-9.26%		
O=C(CC(c1ccccc1)c1ccccc1)N1CCN(C(c2ccccc2)c2ccccc2)CC1		8.17 µM (active)	
COc1ccc(C(=O)C2CCN(CC(=O)N(Cc3nc4c(c(=O)[nH]3)COCC4)CC3CC3)CC2)cc1			inactive
CCN(Cc1cccnc1)C(=O)CN(c1ccc(OC)nc1)S(=O)(=O)c1ccccc1C	1.23%		
CN1CCc2nc(C(=O)N[C@@H]3C[C@@H](C(=O)N(C)C)CC[C@@H]3NC(=O)C(=O)Nc3ccc(Cl)cn3)sc2C1	-24.2%		
Cc1cc(C)c(Nc2ccnc(Nc3ccc(C#N)cc3)n2)c(C)c1		4.09 µM (active)	
Cc1cc(C(N)=O)ccc1-n1c(CCC(=O)O)ccc1-c1ccc(-n2ccnc2)cc1	-1.25%		
Cc1cccc2c1NC(=O)C2(c1ccc(O)cc1)c1ccc(O)cc1		8.17 µM (active)	
CC(NC(=O)CCc1nc2ccccc2c(=O)[nH]1)c1ccccc1 (centres undefined)	-13.9%		
Cc1cccc(/C=N/Nc2cc(N3CCOCC3)n3nc(-c4ccncc4)cc3n2)c1		0.515 µM (active)	
COC(=O)CCSCc1ccc(-c2onc(C)c2NC(=O)OC(C)c2ccccc2Cl)cc1 (centres undefined)	-3.52%		
Cn1cc(-c2ccc3nnc(Sc4ccc5nn(C)cc5c4)n3n2)cn1	-12.4%		
CC1COC(Nc2ccc3ncnc(Nc4ccc(OCc5nccs5)c(Cl)c4)c3c2)=N1 (centres undefined)		12.9 µM (active)	
O=C(Nc1ccccc1)N1CCN(Cc2ccc3ccccc3n2)CC1	4.71%		
N#Cc1ccc(C(=O)N2CCC3(CC2)N=C(N)c2c(F)ccc(F)c2N3)cn1	-27.8%		
O=C(O)[C@@H]1C[C@H]2C[C@@H](CCc3nn[nH]n3)CC[C@H]2CN1			inactive
C#CCN(Cc1cc2c(=O)[nH]c(C)nc2cc1Br)c1ccc(C(=O)NCc2cccnc2)cc1		0.0023 µM (active)	
O=C(O)c1ccccc1NC(=O)N1CCC(c2ccccc2C(F)(F)F)CC1	-3.78%		
Cc1ccc(C(=O)Nc2noc3ccccc23)cc1	-7.29%		
CS(=O)(=O)N(CC(=O)NCC1CC1)c1cc(C(F)(F)F)ccc1Cl	-19.3%		

SMILES	activity change, negative = cell killing	Potency	outcome
CCC(Nc1ncnc2nc[nH]c12)c1nc2cccc(F)c2c(=O)n1-c1ccccc1 (centres undefined)		0.461 µM (active)	
O=C(O)C1CN(Cc2ccc(-c3nc4cc(Cc5ccccc5F)ccc4s3)c(F)c2)C1	2.02% [at 9.23 µM]		
CC1CCN(C(=O)CC#N)CC1N(C)c1ncnc2[nH]ccc12 (centres undefined)	-18.4%		
Cc1ccc(C)c(OCCn2cc(C(=O)O)c3ccccc32)c1	-5.5%		
CCNC(=O)Nc1ncc(-c2cc(-c3c(C)cc(OC)cc3C)nc(-c3cnccn3)n2)s1	4.34%		
COc1ccc(CCO[C@@H]2CCCC[C@H]2N2CC[C@@H](O)C2)cc1OC			inactive
Cc1cccc(C)c1-n1c(=O)c2cnc(Nc3ccc(N4CCN(C)CC4)cc3)nc2n2c3ccccc3nc12		0.258 µM (active)	
CCCN1CCC(c2cccc(S(C)(=O)=O)c2)CC1			inactive
O=C(/C=C/c1cccc(S(=O)(=O)Nc2ccccc2)c1)NO		252 nM (active) and 332 nM (active)	
CCc1cnn2c(NCc3ccc[n+]([O-])c3)cc(N3CCCCC3CCO)nc12 (centres undefined)		0.0092 µM (active)	
Cc1cc(-c2cc(O)ccc2Cl)cc2nnc(Nc3ccc(OCCN4CCCC4)cc3)nc12		2.9 µM (active)	
O=S(=O)(NCC1CC1)c1ccc(Nc2nccc(N3CCCc4cc(O)ccc43)n2)cc1		1.15 µM (active)	
Cc1cc(C(=O)N2CCCCc3ccccc32)ccc1CNC(=O)N1CCC[C@H]1C(=O)N(C)C	-1.07%		
COc1ccc(-c2ccc3c(N4CCOCC4)nc(N4CC(C)OC(C)C4)nc3n2)cc1CO (centres undefined)		0.291 µM (active)	
COc1cccc(C(=O)N2CCN(C(=O)COc3cccc(C)c3)CC2)c1OC	-26.6%		
CN(C)C1CCN(C(=O)c2ccc(NC(=O)Nc3ccc(-c4nc(N5CCOCC5)nc(N5CCOCC5)n4)cc3)cc2)CC1		0.0332 µM (active)	
CCC(COC)n1nnc2c(Nc3ccc(OC)cc3C)nc(C)cc21 (centres undefined)	-3.33%		
C=CC(=O)Nc1cccc(CN2C(=O)N(c3c(Cl)c(OC)cc(OC)c3Cl)Cc3cnc(NCCCCN(CC)CC)nc32)c1		2.58 µM (active)	
O=C1N=C(N2CCOCC2)CN1c1ccc(Cl)cc1	-26.5%		
